# Measurements as given in PubChem BioAssay (NCI).
# This is part of a sample that, as a whole, favours compounds with a hit. Of some 83,000 tested, about 20% had one in any assay.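 A percent growth of 40 corresponds to 60% growth inhibition; 0 means no net growth; -100 means all cells died. Active threshold: below 10.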 A number with no mark means an inactive call. Active and inactive are the calls of the source.
# Test system: OVCAR-8 ovarian
# Experiment: NCI-60 one-dose screen, 48 h (100 = growth as untreated, 0 = no growth, -100 = all killed)
# Conditions: 10 µM unless noted
# Description: Growth inhibition of the OVCAR-8 human tumor cell line is measured as a screen for anti-cancer activity. Cells are grown in 96 well plates and exposed to the test compound for 48 hours. Compounds are tested at a single concentration, which is 10^-5 M for most compounds. The reported endpoint is percent growth (GI% or GIPRCNT), where numbers from 0 - 100% represent growth inhibition, and numbers from -100% - 0 represent cell death. For example, a value of 40 represents 60% growth inhibition. A value of 0 means no net growth occurred over the course of the experiment. A value of -40 indicates 40% of cells at the beginning of the experiment died by the end of the experiment. A value of -100 means all cells are dead at the end of the experiment.
# NCI-60 Human Tumor Cell Lines Screen was performed using the standard one-dose NCI protocol, which is described in more detail at https://dtp.cancer.gov/discovery_development/nci-60/default.htm.
# Compounds with GIPRCNT values below 10 were considered active. Activity score was based on GIPRCNT using the following formula: […]
# Score is 0 for GIPRCNT values of 100 or above, 50 for GIPRCNT values of 0, and 100 for GIPRCNT values of -100.
row,SMILES,growth
1,CCOC(=O)/C(=C\c1ccccc1Cl)P(=O)(OCC)OCC,59.1%
2,COC(=O)c1c(C)nc(C)c2c1C(=O)C(Br)=C(NCCN1CCOCC1)C2=O,81.9%
3,CC1(C)C2=C(C(=O)N1Cc1ccccc1)C(c1ccco1)N(C(=O)C1CCC1)CCN2 (stereo not given),115%
4,COc1ccc(-c2ccc(-c3ccc(C(=N)N)nc3)s2)cc1,-17.4% (active)
5,COc1ccc(C(=O)/C=C/Nc2cc(-c3ccccc3)nn2-c2ccccc2)cc1,95.9%
6,Cn1nc(-c2ccc(Cl)cc2)nc2c(=O)n(C)c(=O)nc1-2,-58.8% (active)
7,Nc1ccc(N)c2c1C(=O)c1cccc([N+](=O)[O-])c1C2=O,41.4%
8,CCN(CC)c1ccc(/C=N/NC(=O)c2ccccc2Nc2ccnc(C(F)(F)F)c2)c(O)c1,35.1%
9,Nc1c(C(=O)c2ccc(Cl)cc2)sc(Nc2ccccc2)c1-c1nc2ccccc2s1,23%
10,O=C(Nc1ncc(Cc2ccccc2Cl)s1)c1ccc2c(c1)OCCO2,24.2%
11,COc1ccc(/C=C\c2cc(OC)c(OC)c(OC)c2)cc1OCC(=O)Nc1nc2ccccc2s1,19%
12,C=C(C)[C@@H]1CCC[C@]2(C(=O)OC)CC[C@]3(C)[C@@H](CC[C@@H]4[C@@]5(C)CCCNC(C)(C)[C@@H]5CC[C@]43C)[C@@H]12,89.6%
13,C#CCOc1cccc(Nc2c(Cl)c(CCl)nc3ccc(Oc4ccccc4)cc23)c1,24.8%
14,CN1CCN(Cc2ccc(NC(=O)c3cncc(C#Cc4c(N)ncc5c(F)cccc45)c3)cc2C(F)(F)F)CC1,-72.8% (active)
15,[2H]C([2H])([2H])Oc1ccc(/C=C/C(=O)/C=C(O)/C=C/c2ccc(OC([2H])([2H])[2H])c(OC([2H])([2H])[2H])c2)cc1OC([2H])([2H])[2H],21.8%
16,Cc1ccc(OCCOCCOCCOCCOc2ccc(C)n(O)c2=S)c(=S)n1O,9.37% (active)
17,O=C1C2C(c3cccs3)C=C(c3ccc(Cl)cc3)N2C(=S)N1c1ccccc1 (stereo not given),97.8%
18,COc1cccc2cc(N(C)c3ncnc4ccccc34)ccc12,6.23% (active)
19,CCOC(=O)c1cnc2sc(-c3ccc(OC)cc3)nc2c1Cl,112%
20,C=C(C[n+]1ccccc1)[C@@H]1CC[C@]2(C(=O)OC)CC[C@]3(C)[C@H](CC[C@@H]4[C@@]5(C)CCC(=O)C(C)(C)[C@@H]5CC[C@]43C)[C@@H]12,90.3%

row,SMILES,growth
1,O=C(Nc1cccc2c1C(=O)c1cccc(NC(=O)c3ccc(C(=O)Nc4cccc5c4C(=O)c4cccc(NC(=O)c6ccccc6)c4C5=O)cc3)c1C2=O)c1ccccc1,98.1%
2,CCOC(=O)C1=C(C)N(C)C(=O)N(C)C1c1ccccc1 (stereo not given),104%
3,CNC(=O)c1cc(Oc2cccc3nc(NC(=O)Nc4ccc(F)cc4F)ccc23)ccn1,13.9%
4,C1=C2CCCC3=Cc4ccccc4OC23Oc2ccccc21,38.5%
5,O=C1/C(=C/c2ccc(Br)cc2)COc2ccc(O)cc21,79.1%
6,O=C1CCC(C(=O)N/N=C/c2ccc([N+](=O)[O-])cc2)N1 (stereo not given),101%
7,CC(C)c1nc(N(C)S(C)(=O)=O)nc(-c2ccc(F)cc2)c1/C=C/C(=O)C[C@@H](O)CC(=O)O,94.2%
8,O=C(O)CCCN1C(=O)CSC1=S,105%
9,CCOc1ccc(-c2cc(C3(S(=O)(=O)c4ccc(C)cc4)CC=CC3)on2)cc1,90.4%
10,C=CCn1c(SCC(=O)Nc2ccc(C(=O)/C=C/c3ccc(Cl)cc3)cc2)nnc1-c1ccc(Cl)c(Cl)c1,75.6%
11,COc1ccc(-c2csc(NC(=O)CSc3nc(C)cc(=O)[nH]3)n2)cc1,102%
12,COc1ccc2c(O)cc3c(c2c1)[C@H](CCl)CN3C(=O)c1cc2cc(NC(=O)CCN3CCOCC3)ccc2[se]1,-98.1% (active)
13,CC/C(=C(/c1ccc(Cl)cc1)c1ccc(OCCCN(C)C)cc1)c1ccc(OC)cc1,74.3%
14,Nc1ccc(Cl)c2c(=O)c3ccccc3[nH]c12,92.2%
15,COc1ccc(/C(C)=C(\c2ccc(Cl)cc2)c2ccc(OCCCN(C)C)cc2)cc1,85%
16,Brc1ccc(-c2nn(-c3ccccc3)cc2-c2nn[nH]n2)s1,96.3%
17,Cc1c2cnccc2c(C)c2c1c1cc(C(=O)O)ccc1n2C,5.83% (active)
18,C=C(C)[C@@H]1CC[C@]2(COCCCNCCCN)CC[C@]3(C)[C@H](CC[C@@H]4[C@@]5(C)CC[C@H](OCCCN)C(C)(C)[C@@H]5CC[C@]43C)[C@@H]12,-66.3% (active)
19,COC(=O)CCc1c(/C=C2\N=C(c3ccc[nH]3)C=C2OC)[nH]c(C)c1C(=O)OCc1ccccc1,7.03% (active)
20,CCN1C(=O)N(CC)C2C1NC(=S)N2/N=C/C=C/c1cccs1 (stereo not given),17.2%
